Assay results: the supplement of paper PMC9262897, “Low-cost anti-mycobacterial drug discovery using engineered E. coli” (Nature Communications, 2022)
Where a name gives a salt, the structure may show the parent alone. ± gives the standard deviation of the averaged measurements.

How the values were obtained:
Assay in all cases: growth (OD600 after 10 h); higher = more growth (less inhibition)
[1] = test system: E. coli TESEC Alr+ wild-type control; conditions: compound 0.1 mM; raw OD600 reference: median of DMSO wells 0.241, cell-free background 0.041
Method: (§1)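 TESEC Mtb Alr E. coli, or the Alr+ wild-type control, in 384-well plates with Prestwick library compounds at 0.1 mM and 1% DMSO, across arabinose induction levels of 1E3 to 1E7 nM. Growth is read as OD600 after 10 h at 37 °C in triplicate biological replicates.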

[2] = test system: E. coli TESEC Mtb Asd; conditions: compound 0.1 mM
Method: (§2)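 TESEC E. coli strains in which the native enzyme is deleted and replaced by arabinose-inducible Mtb Asd, DapB, CysH or TrpD, each grown in its selective medium. Strains were screened against the Prestwick library at 0.1 mM and 1% DMSO in 384-well format at low and high arabinose induction. Growth is read as OD600 after 10 h in triplicate.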

[3] = test system: E. coli TESEC Mtb DapB; conditions: compound 0.1 mM
Method: as §2

[4] = test system: E. coli TESEC Alr+ wild-type control; conditions: compound 0.1 mM; raw OD600 reference: median of DMSO wells 0.49, cell-free background 0.052
Method: (§3)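 TESEC Mtb Alr E. coli (ΔaraC ΔtolC ΔentC Δalr ΔdadX, arabinose-inducible Mtb Alr) or the Alr+ wild-type control strain, grown in defined M9-fructose medium without D-alanine in 96-well plates with Prestwick library compounds at 0.1 mM and 1% DMSO. Low Alr induction is 0.1 µM arabinose and high induction is 10 mM arabinose.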

[5] = test system: E. coli TESEC Mtb Alr; conditions: compound 0.1 mM
Method: as §3

[6] = test system: E. coli TESEC Mtb Alr; conditions: compound 0.1 mM; remark: listed apart in the source
Method: as §1

[7] = arabinose induction (level): High, raw OD600 reference: median of DMSO wells 0.331, cell-free background 0.041
[8] = arabinose induction (level): Low, raw OD600 reference: median of DMSO wells 0.417, cell-free background 0.041
[9] = arabinose induction (level): High, raw OD600 reference: median of DMSO wells […], cell-free background 0.041
[10] = arabinose induction (level): Low, raw OD600 reference: median of DMSO wells 0.227, cell-free background 0.041
[11] = arabinose 100 nM, raw OD600 reference: median of DMSO wells 0.413, cell-free background 0.052
[12] = arabinose 10000000 nM, raw OD600 reference: median of DMSO wells […], cell-free background 0.052
[13] = arabinose 1000 nM, raw OD600 reference: median of DMSO wells 0.294, cell-free background 0.041
[14] = arabinose 10000 nM, raw OD600 reference: median of DMSO wells 0.264, cell-free background 0.041
[15] = arabinose 100000 nM, raw OD600 reference: median of DMSO wells 0.201, cell-free background 0.041
[16] = arabinose 1000000 nM, raw OD600 reference: median of DMSO wells 0.193, cell-free background 0.041
[17] = arabinose 10000000 nM, raw OD600 reference: median of DMSO wells 0.146, cell-free background 0.041

Row | SMILES | growth [1] | growth [2, 7] | growth [2, 8] | growth [3, 9] | growth [3, 10] | growth [4] | growth [5, 11] | growth [5, 12] | growth [6, 13] | growth [6, 14] | growth [6, 15] | growth [6, 16] | growth [6, 17]
1 | CCN(CC)CCc1nc(-c2ccccc2)no1 [Oxalamine citrate salt] | 0.23 ± 0.012 | 0.307 ± 0.045 | 0.332 ± 0.031 | 0.186 ± 0.0074 | 0.216 ± 0.013 | 0.537 ± 0.036 | 0.406 ± 0.011 | 0.343 ± 0.015 | – | – | – | – | –
2 | CCc1c(C)[nH]c2c1C(=O)C(CN1CCOCC1)CC2 (stereo not given) [Molindone hydrochloride] | 0.221 ± 0.013 | 0.274 ± 0.06 | 0.36 ± 0.064 | 0.189 ± 0.0083 | 0.25 ± 0.025 | 0.472 ± 0.013 | 0.409 ± 0.016 | 0.33 ± 0.017 | – | – | – | – | –
3 | CC[C@@H]1C(=O)OC[C@@H]1Cc1cncn1C [Pilocarpine nitrate] | 0.231 ± 0.0064 | 0.222 ± 0.012 | 0.279 ± 0.044 | 0.199 ± 0.016 | 0.222 ± 0.023 | 0.674 ± 0.05 | 0.391 ± 0.0052 | 0.319 ± 0.044 | – | – | – | – | –
4 | Clc1cnccn1 [2-Chloropyrazine] | 0.241 ± 0.011 | 0.245 ± 0.034 | 0.307 ± 0.049 | 0.231 ± 0.013 | 0.254 ± 0.025 | 0.586 ± 0.067 | 0.4217 ± 0.0015 | 0.325 ± 0.0083 | – | – | – | – | –
5 | CC(C(=O)O)c1ccc(-c2ccccc2)c(F)c1 (stereo not given) [Flurbiprofen] | 0.188 ± 0.0069 | 0.366 ± 0.076 | 0.238 ± 0.056 | 0.208 ± 0.0072 | 0.188 ± 0.023 | 0.486 ± 0.025 | 0.387 ± 0.021 | 0.286 ± 0.014 | – | – | – | – | –
6 | COc1nc(C)nc(Cl)c1NC1=NCCN1 [Moxonidine] | 0.241 ± 0.011 | 0.248 ± 0.033 | 0.434 ± 0.025 | 0.209 ± 0.016 | 0.254 ± 0.017 | 0.567 ± 0.019 | 0.411 ± 0.015 | 0.342 ± 0.02 | – | – | – | – | –
7 | Clc1ccc(Cn2c(CN3CCCC3)nc3ccccc32)cc1 [Clemizole hydrochloride] | 0.151 ± 0.0091 | 0.174 ± 0.038 | 0.135 ± 0.0075 | 0.156 ± 0.027 | 0.212 ± 0.079 | 0.452 ± 0.049 | 0.406 ± 0.011 | 0.185 ± 0.055 | – | – | – | – | –
8 | CCCCC1=NC2(CCCC2)C(=O)N1Cc1ccc(-c2ccccc2-c2nnn[nH]2)cc1 [Irbesartan] | 0.152 ± 0.0053 | 0.198 ± 0.03 | 0.21 ± 0.029 | 0.204 ± 0.014 | 0.263 ± 0.048 | 0.528 ± 0.12 | 0.346 ± 0.012 | 0.167 ± 0.014 | – | – | – | – | –
9 | CC(C)NC[C@H](O)COc1ccc(CC(N)=O)cc1 [(S)-(-)-Atenolol] | 0.244 ± 0.0056 | 0.287 ± 0.095 | 0.343 ± 0.051 | 0.193 ± 0.037 | 0.222 ± 0.03 | 0.528 ± 0.092 | 0.413 ± 0.01 | 0.341 ± 0.022 | – | – | – | – | –
10 | C[C@]12CC[C@@H]3c4ccc(O)cc4CC[C@H]3[C@@H]1C[C@@H](O)[C@@H]2O [Estriol] | 0.152 ± 0.0072 | 0.221 ± 0.043 | 0.264 ± 0.034 | 0.183 ± 0.008 | 0.203 ± 0.033 | 0.474 ± 0.021 | 0.432 ± 0.0087 | 0.258 ± 0.013 | – | – | – | – | –
11 | C[C@@H]1[C@H](O)[C@@H](C)/C=C/C=C/C=C/C=C/C=C/C=C/C=C/[C@H](O[C@@H]2O[C@H](C)[C@@H](O)[C@H](N)[C@@H]2O)C[C@@H]2O[C@](O)(C[C@@H](O)C[C@@H](O)[C@H](O)CC[C@@H](O)C[C@@H](O)CC(=O)O[C@H]1C)C[C@H](O)[C@H]2C(=O)O [Amphotericin B] | 0.316 ± 0.0027 | 0.416 ± 0.042 | 0.504 ± 0.026 | 0.208 ± 0.019 | 0.237 ± 0.046 | 0.532 ± 0.087 | 0.433 ± 0.022 | 0.478 ± 0.027 | – | – | – | – | –
12 | Nc1nc(N)c2nc(-c3ccccc3)c(N)nc2n1 [Triamterene] | 0.135 ± 0.0027 | 0.235 ± 0.014 | 0.411 ± 0.015 | 0.165 ± 0.0077 | 0.203 ± 0.046 | 0.422 ± 0.0047 | 0.416 ± 0.0074 | 0.122 ± 0.016 | – | – | – | – | –
13 | Cc1cccc(C)c1OCC(C)N (stereo not given) [Mexiletine hydrochloride] | 0.225 ± 0.0049 | 0.348 ± 0.076 | 0.397 ± 0.033 | 0.2 ± 0.013 | 0.288 ± 0.071 | 0.399 ± 0.005 | 0.4 ± 0.015 | 0.352 ± 0.015 | – | – | – | – | –
14 | CC(=O)Nc1ccc(CC(=O)O)cc1 [Actarit] | 0.2349 ± 0.00093 | 0.291 ± 0.009 | 0.311 ± 0.097 | 0.183 ± 0.017 | 0.203 ± 0.025 | 0.574 ± 0.11 | 0.412 ± 0.011 | 0.342 ± 0.015 | – | – | – | – | –
15 | O=c1cc(-c2ccc(O)c(O)c2)oc2cc(O)cc(O)c12 [Luteolin] | 0.05467 ± 0.00021 | 0.0806 ± 0.023 | 0.063 ± 0.0053 | 0.0614 ± 0.0012 | 0.0607 ± 0.002 | 0.174 ± 0.18 | 0.152 ± 0.019 | 0.0574 ± 0.0016 | – | – | – | – | –
16 | CC(C)(C)C(=O)OCOC(=O)[C@@H]1N2C(=O)[C@@H](NC(=O)[C@H](N)c3ccccc3)[C@H]2SC1(C)C [Pivampicillin] | 0.26 ± 0.0055 | 0.376 ± 0.075 | 0.396 ± 0.018 | 0.216 ± 0.058 | 0.24 ± 0.024 | 0.555 ± 0.11 | 0.4 ± 0.012 | 0.379 ± 0.028 | – | – | – | – | –
17 | CCOC(=O)C1=C(C)NC(C)=C(C(=O)OC)C1c1cccc([N+](=O)[O-])c1 (stereo not given) [Nitrendipine] | 0.173 ± 0.013 | 0.246 ± 0.036 | 0.4531 ± 0.0035 | 0.217 ± 0.016 | 0.215 ± 0.0092 | 0.557 ± 0.015 | 0.412 ± 0.017 | 0.221 ± 0.13 | – | – | – | – | –
18 | NC[C@@H]1O[C@@H](O[C@H]2[C@H](O)[C@@H](O[C@H]3O[C@H](CO)[C@@H](O)[C@H](N)[C@H]3O)[C@H](N)C[C@@H]2N)[C@@H](O)[C@H](O)[C@H]1O [Kanamycin A sulfate] | 0.247 ± 0.0031 | 0.245 ± 0.044 | 0.404 ± 0.073 | – | – | – | 0.403 ± 0.008 | 0.353 ± 0.014 | 0.302 ± 0.013 | 0.263 ± 0.0086 | 0.228 ± 0.016 | 0.1781 ± 0.0015 | 0.164 ± 0.0095
19 | CO[C@H]1/C=C/O[C@@]2(C)Oc3c(C)c(O)c4c(O)c(c(/C=N/N5CCN(C)CC5)c(O)c4c3C2=O)NC(=O)/C(C)=C\C=C\[C@H](C)[C@H](O)[C@@H](C)[C@@H](O)[C@@H](C)[C@H](OC(C)=O)[C@@H]1C [Rifampicin] | 0.0429 ± 0.0015 | 0.0643 ± 0.011 | 0.0572 ± 0.0093 | 0.106 ± 0.094 | 0.0504 ± 0.00072 | 0.05337 ± 0.00042 | 0.0557 ± 0.00079 | 0.0524 ± 0.00092 | – | – | – | – | –
20 | Nc1nc(=O)c2nc(CNc3ccc(C(=O)N[C@@H](CCC(=O)O)C(=O)O)cc3)cnc2[nH]1 [Folic acid] | 0.25 ± 0.0064 | 0.219 ± 0.037 | 0.318 ± 0.021 | 0.211 ± 0.019 | 0.239 ± 0.013 | 0.446 ± 0.02 | 0.407 ± 0.011 | 0.34 ± 0.02 | – | – | – | – | –
21 | CCN(CCCCOC(=O)c1ccc(OC)c(OC)c1)C(C)Cc1ccc(OC)cc1 (stereo not given) [Mebeverine hydrochloride] | 0.157 ± 0.004 | 0.197 ± 0.026 | 0.396 ± 0.046 | 0.166 ± 0.012 | 0.252 ± 0.032 | 0.435 ± 0.016 | 0.4063 ± 0.003 | 0.311 ± 0.0053 | – | – | – | – | –
22 | CCN(CC)C(=O)/C(C#N)=C/c1cc(O)c(O)c([N+](=O)[O-])c1 [Entacapone] | 0.0523 ± 0.00059 | 0.142 ± 0.005 | 0.149 ± 0.029 | – | – | – | 0.195 ± 0.011 | 0.0695 ± 0.0028 | 0.0552 ± 0.0036 | 0.0571 ± 0.00062 | 0.0534 ± 0.0015 | 0.0544 ± 0.00092 | 0.0482 ± 0.00026
